ELG1 DNA repair = qHTS screen for small molecules that inhibit ELG1-dependent DNA repair in human embryonic kidney (HEK293T) cells expressing luciferase-tagged ELG1. hit rate 2.3% among 330,000. Potency, µM (doses to about 46.1 µM), for the others: at the top dose activity change, negative = inhibition, hits mostly inhibitors. HEK293T ELG1-luciferase reporter, luminescence, 16 h; DNA damage induced by 5-fluorouridine. AID 504467, 2011; further: on the % scale 0 is the no-effect control and ±100 the full control effect; nearly all actives have a fitted effect of over 55% in size
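In this reporter screen, reduction of luminescence relative to DMSO vehicle indicated activity. Compounds and 5-fluorouridine were added together to 2,000 cells per well, incubated for 16 hr at 37 °C, then developed with ONE-Glo.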
SMN2 splice up = qHTS Assay for Enhancers of SMN2 Splice Variant Expression; HEK293 SMN2-luciferase splicing reporter, luminescence, 30-36 h; hit rate 2.8% among 210,000; Potency, µM (doses to about 46.1 µM), inactives show at the top dose activity change, positive = activation, hits mostly activators; AID 1458, 2008; further: % of control where 0% means no effect; nearly all actives have a fitted effect of over 55% in size
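qHTS luciferase splicing reporter: luminescence rises when SMN2 exon 7 is included in transfected HEK293 cells. Compound exposure lasted 30-36 h at 37C, with 4.5 mM final sodium butyrate as control, followed by a ONE-Glo read.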
Rab9 prom act = qHTS Assay for Rab9 Promoter Activators; Huh7 Rab9 promoter-luciferase reporter, luminescence, 24 h; Potency, µM (doses to about 9.22 µM), inactives show top-dose activation, negative = inhibition, most hits filed as activators; hit rate 2.8% among 320,000; AID 485297, 2010; further: % of control where 0% means no effect; nearly all actives have a fitted effect of over 60% in size
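Luminescence read-out: Huh7 cells stably expressing Rab9-luciferase, treated 24 h with compound at 37 °C, then lysed with luciferase reagent for 10 min at ambient before reading.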
NPC1 prom act = qHTS Assay for NPC1 Promoter Activators; Huh7 NPC1 promoter luciferase reporter, 24 h; Potency, µM (top dose mostly 9.22 µM), for the others: at the highest dose activation, hits mostly activators; hit rate 2.4% among 320,000; AID 485313, 2010; further: % of control where 0% means no effect; nearly all actives have a fitted effect of over 60% in size
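Luminescence from an NPC1 promoter-driven luciferase reporter in stably transfected Huh7 cells was measured after 24 h compound treatment at 37 °C, followed by 10 min ambient incubation with luciferase detection reagent.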
FLuc modulator = qHTS profiling assay for firefly luciferase inhibitor/activator using purifed enzyme and Km concentrations of substrates (counterscreen for miR-21 project); purified FLuc, Km substrates, luminescence inhibition; hit rate 6.9% among 360,000; AID 588342, 2011; Potency, µM (titrated, usually from 57.5 µM), without a hit: at the top dose activity change, negative = inhibition, usual class: inhibitors; Luciferin 4-monooxygenase (Photinus pyralis), P08659;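 further: plate controls were vehicle for no effect and reference inhibitor for full effect; nearly all actives have a fitted effect of over 55% in size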
Target sequence (P08659 whole entry, looked up): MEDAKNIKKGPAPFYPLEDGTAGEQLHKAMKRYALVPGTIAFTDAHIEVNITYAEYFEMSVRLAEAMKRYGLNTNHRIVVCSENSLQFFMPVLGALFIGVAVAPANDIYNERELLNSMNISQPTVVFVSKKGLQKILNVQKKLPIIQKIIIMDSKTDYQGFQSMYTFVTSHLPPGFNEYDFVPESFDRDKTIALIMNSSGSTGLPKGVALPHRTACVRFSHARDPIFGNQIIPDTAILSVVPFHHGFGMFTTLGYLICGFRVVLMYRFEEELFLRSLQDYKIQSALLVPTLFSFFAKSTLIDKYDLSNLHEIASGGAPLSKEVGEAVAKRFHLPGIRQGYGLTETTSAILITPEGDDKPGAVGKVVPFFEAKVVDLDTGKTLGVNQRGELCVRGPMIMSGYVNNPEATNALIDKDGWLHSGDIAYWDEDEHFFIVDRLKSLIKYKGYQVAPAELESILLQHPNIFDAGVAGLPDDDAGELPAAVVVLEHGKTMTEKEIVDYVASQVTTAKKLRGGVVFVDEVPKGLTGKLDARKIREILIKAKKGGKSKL
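Biochemical qHTS of compounds, final roughly 60 µM downward over six points, against 10 nM purified firefly luciferase using Km concentrations of substrates (10 uM D-luciferin, 10 uM ATP) in Tris acetate pH 7.5 buffer; luminescence output.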
ELG1 genotoxic = qHTS screen for small molecules that induce genotoxicity in human embryonic kidney (HEK293T) cells expressing luciferase-tagged ELG1 | Potency, µM (series often up to 46 µM), for inactives: at the highest dose activity change, positive = activation, actives largely listed as activators | AID 504466, 2011 | hit rate 1.3% among 330,000 | HEK293T ELG1-luciferase reporter, luminescence, 16 h; further: % of control where 0% means no effect; nearly all actives have a fitted effect of over 60% in size
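DMSO vehicle served as control against compound-treated ELG1-luciferase HEK293T cells; exposure lasted 16 hr at 37 °C and 5% CO2, followed by ONE-Glo luminescence detection after 30 min.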
An asterisk follows results filed as active; ? = inconclusive; · = no result given; [ ] = remark or other dose. An excerpt weighted towards active compounds, which were near 9.2% of everything screened. The call rests on the fitted dose curve; in most records, active means well fitted curve in the direction sought with a large enough effect; inconclusive means small, poorly fitted or top-dose-only effect, or another doubt; inactive means no such curve, though single readings can be large; an effect the other way counts as inactive or inconclusive. Potency means the concentration at half of the fitted maximal effect.

SMILES | ELG1 DNA repair | SMN2 splice up | Rab9 prom act | NPC1 prom act | FLuc modulator | ELG1 genotoxic
Cc1c(NC(=O)C(C)OC(=O)c2ncc(Cl)c(Cl)c2Cl)c(=O)n(-c2ccccc2)n1C (stereo not drawn) | 19.0% | · | -0.2% | 9.1% | 4.2% | 0.9%
COc1ccccc1Nc1nnc(SCc2nnc(-c3cc(OC)c(OC)c(OC)c3)o2)s1 | 6.51µM* | -4.5% | -0.5% | -2.6% | -0.2% | -1.0%
O=C(NNc1nc2cc3c(cc2s1)OCO3)c1ccccc1 | ? | 21.5% | -1.1% | 0.7% | ? | 8.7%
COc1cc(CCC(=O)OCC(=O)Nc2sccc2C(N)=O)cc(OC)c1OC | -9.0% | · | -18.0% | -14.9% | 1.8% | -2.5%
Cc1ccc(Cl)cc1N1CCN(C(=O)c2cn(C3CCCCC3)c(=O)c3c2c2ccccc2n3C)CC1 | · | -0.8% | · | · | 0.7% | ·
O=C(Nc1ccc(OC(F)(F)F)cc1)c1cccc(-n2cnnn2)c1 | -7.1% | · | -6.8% | -2.3% | 0.1% | -1.1%
COc1cccc(/C=N/Nc2cc(N3CCOCC3)ncn2)c1O | 11.6µM* | · | -35.8% | -31.2% | 8.49µM* | ?
CSc1cccc(NC(=O)c2cccc3cccnc23)c1 | ? | · | 26.0% | ? | 6.75µM* | ?
Brc1ccc(/C=N/Nc2nc3ccccc3o2)cc1 | ? | · | 1.12µM* | 1.58µM* | 1.51µM* | ?
CC(C)Oc1ccc(C(=O)NC2CCS(=O)(=O)C2)cc1 (stereo not drawn) | ? | -5.7% | 4.5% | -2.7% | 3.8% | 0.1%
CC(=O)c1ccc(-c2ccc(C(=O)N3CCC(C(N)=O)CC3)o2)cc1 | ? | · | 29.2% | ? | ? | ?
Cc1cccc(NC(=O)C2CCN(S(=O)(=O)c3c(C)noc3/C=C/c3ccco3)CC2)n1 | 13µM* | -45.0% | -33.6% | -13.5% | 4.8% | -6.0%
COc1ccc(Br)c2c1-c1nc(NC(=O)c3cccc(C)c3)sc1C2 | · | 6.5% | · | · | -7.8% | ·
COc1ccc2nc(N3C(=O)CC(C(C)c4ccccc4)C3=O)sc2c1 (stereo not drawn) | 7.6% | · | 0.4% | -0.2% | 21.3µM* | -1.3%
CNC1C(O)[C@@H]2OC(O[C@@H]3C(O)C(O)C(N)C[C@H]3N)C(N)C[C@H]2O[C@H]1O[C@@H]1OC(CO)C(N)C(O)C1O (stereo partly drawn) | · | 4.0% | · | · | · | ·
CCN(CC)CCCNc1ncnc2c1cnn2-c1ccc(C)c(C)c1 | · | · | · | · | 15.1µM* | ·
CN(C)S(=O)(=O)c1cccc(C(=O)Nc2ccccc2)c1 | 2.7% | 6.6% | 17.7% | 19.6% | ? | 0.3%
CC1CCCN(C(=O)COc2ccc(NC(=O)c3cccs3)cc2)C1 (stereo not drawn) | 18.2% | -19.8% | 13.1% | 12.9% | 9.53µM* | -2.9%
COc1ccc(/C=N/NC(=O)c2cc(-c3ccccc3)nc3ccccc23)cc1O | -4.9% | · | 1.2% | 1.7% | 5.36µM* | -6.0%
COc1ccc(-n2nnc3c(=O)n(CC(=O)Nc4ccc5c(c4)OCCO5)cnc32)cc1OC | ? | · | -1.7% | -3.0% | 1.2% | ?
O=C(N/N=C/c1ccc2c(c1)OCO2)c1cc(-c2ccc(F)cc2)nc2ccccc12 | -1.2% | -20.9% | -3.8% | -3.2% | 5.36µM* | 1.3%
COc1ccc(-n2nnc3c(SCC(=O)c4ccccc4)ncnc32)cc1 | 23.0% | -29.3% | -1.1% | -8.0% | ? | 1.2%
O=C1c2ccccc2CCc2ccc(Br)cc21 | 28.5% | · | -1.8% | -0.4% | ? | 5.5%
O=C(Cc1ccccc1F)Nc1nc(-c2ccc(F)cc2)cs1 | -12.4% | · | ? | 7.9% | 10.7µM* | -13.5%
CCOc1ccc(C(=O)COC(=O)CC)cc1 | 18.4% | 3.0% | -0.4% | -1.8% | 5.36µM* | -0.5%
CCN(C(=O)Cn1cnc2ccccc2c1=O)C1CCS(=O)(=O)C1 (stereo not drawn) | ? | · | -10.4% | -1.9% | -0.8% | 0.1%
Cc1cc(C(=O)CSc2nc3ccccc3c(=O)[nH]2)c(C)n1C | ? | 35.5µM* | ? | ? | ? | 14.1µM*

Screens from PubChem.
